SARS PLP yeast – inhibitors of SARS-CoV papain-like protease in yeast. hit rate 0.19% among 330,000. Potency, µM (doses to about 32.9 µM), for the others: top-dose activity, positive = growth rescue, actives largely listed as activators. S. cerevisiae expressing SARS-CoV PLpro, growth rescue; calls by dose curve; further: 0% is about no effect; nearly all actives have a fitted effect of over 55% in size
Pf growth 48h – P. falciparum growth inhibition at 48 hours (one generation) | Potency, µM (highest dose often 28.7 µM), inactives show top-dose activity change, negative = inhibition, actives largely listed as inhibitors | hit rate 5.9% among 310,000 | P. falciparum luciferase growth in erythrocytes, 48 h; further: on the % scale 0 is the no-effect control and ±100 the full control effect
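Luminescence readout; reporter = integrated firefly luciferase in P. falciparum. RBC culture at 2% hematocrit, 0.1% parasitemia final, 37 C/5% CO2; decreased signal taken as growth inhibition.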
Sm TGR inh – inhibitors of Schistosoma mansoni thioredoxin glutathione reductase. purified TGR, DTNB reduction, TNB absorbance 405 nm. hit rate 3% among 360,000. Potency, µM (doses to about 114 µM), for inactives: top-dose activity change, negative = inhibition, most hits filed as inhibitors. Q962Y6; further: on the % scale 0 is the no-effect control and ±100 the full control effect; nearly all actives have a fitted effect of over 60% in size
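First, TGR (20 nM dispensed) and NADPH were mixed with compound. Second, a 15 min room-temperature incubation followed. Third, further NADPH and then DTNB were added to start the reaction. Finally, TNB absorbance was monitored kinetically.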
Pf growth 96h – P. falciparum growth inhibition at 96 hours | P. falciparum luciferase reporter growth, 96 h | Potency, µM (titrated, usually from 28.7 µM), for inactives: at the highest dose activity change, negative = inhibition, actives largely listed as inhibitors | hit rate 6.9% among 320,000 | AID 504834; further: on the % scale 0 is the no-effect control and ±100 the full control effect
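Luminescence readout: decreased luciferase signal marks inhibited growth of reporter-expressing P. falciparum in infected red cells (2% hematocrit, 0.05% parasitemia final), exposed to compound two generations (96 h, 37 C, 5% CO2).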
An asterisk follows results filed as active; ? = inconclusive; nt = not tested or not shown; ! = a repeat was not active; [ ] = remark or other dose. Rows were chosen to be rich in hits. Some 12% of all compounds tested hit in one or more screens of this group. Unless noted, the call rests on the fitted dose curve; in most records, active means well fitted curve in the direction sought with a large enough effect; inconclusive means small, poorly fitted or top-dose-only effect, or another doubt; inactive means no such curve, though single readings can be large; an effect the other way counts as inactive or inconclusive. Potency means the concentration at half of the fitted maximal effect.

SMILES | SARS PLP yeast | Pf growth 48h | Sm TGR inh | Pf growth 96h
CCCCCC1CC(CC(=O)Nc2nncs2)C(=O)O1 (stereo unspecified) | 24% | -5% | 1% | 7.4µM*
Cn1cc(NC(=O)c2cc(NC(=O)c3cc(NC=O)cn3C)cn2C)cc1C(=O)NCCC(=N)N | 1% | 3.4µM*! | 14µM* | ?
CC(=O)Cc1nsc(NC(=O)c2ccc(COc3ccccc3Cl)o2)n1 | -2% | 20% | -23% | -4%
CN(C)c1ccc(C(c2nnnn2CCOC(=O)Nc2ccc(Cl)cc2)N2CCOCC2)cc1 (stereo unspecified) | 0% | -25% | 25µM* | 9%
O=C(c1cccc(S(=O)(=O)N2CCCCCC2)c1)N1CCN(c2ccccc2F)CC1 | -1% | 12µM* | 1% | 12%
CNC(=O)c1c(NC(=O)c2ccco2)sc2c1CCC2 | -4% | -6% | 32µM* | -66%
Cc1ccc(C(=O)OCC(=O)NCc2ccc(F)cc2)o1 | 1% | 10% | -4% | -4%
COc1cccc(/C=N/NC(=O)CNC(=O)COc2cccc(C)c2)c1O | 4% | 2.9µM* | -1% | 46%
Fc1ccc(-c2csc(=Nc3cccc(C(F)(F)F)c3)n2Cc2ccc3c(c2)OCO3)cc1 | nt | nt | 8% | nt
O=C(CCS(=O)(=O)c1nc(-c2ccc3c(c2)OCO3)cc(C(F)(F)F)n1)Nc1ccc(F)cc1F | nt | nt | -21% | nt
CC(=O)c1cccc(NC(=O)COC(=O)c2ccc3c(c2)OCO3)c1 | -2% | 24% | 0% | 10%
CCOc1ccccc1CNC(=O)c1cn(C)c(=O)c2c1c1ccccc1n2C | 0% | 13% | 7% | 228%
COCCn1c(=NC(=O)c2ccc(S(=O)(=O)N3CCCc4ccccc43)cc2)sc2cc(S(C)(=O)=O)ccc21 | -5% | 3.3µM* | 1% | 1µM*
COc1ccc(C2=NOC(Cn3nc(C(=O)NCc4ccco4)cc3-c3ccccc3)C2)cc1 (stereo unspecified) | -23% | 13µM* | ? | 10µM*
NC(=O)CSc1nc2ccccc2c(=O)n1CCc1ccccc1 | 1% | 11% | 16% | 5.9µM*
COc1cccc2cc(-c3nnc(-c4ccccc4)o3)c(=O)oc12 | 0% | 23% | -8%[57.1 µM] | 8.3µM*
COc1cc(CNCc2cccc(OC)c2OC)cc(OC)c1 | 5% | 0% | -25% | -9%
COc1cc(OC)cc(C(=O)NNC(=O)NC2CCCCC2)c1 | 10% | -9% | 5% | 10µM*
COCCCNC(=O)CS(=O)Cc1nc(-c2ccccc2C)oc1C (stereo unspecified) | 3% | nt | 40µM* | -8%
O=C1CC(N2CCN(c3nc4ccccc4s3)CC2)C(=O)N1Cc1cccs1 (stereo unspecified) | -7% | -9% | 11µM* | nt
COc1cc(/C=C(\C#N)C(=O)NCC2CCCO2)ccc1O (stereo unspecified) | 3% | -4% | -1% | 20%
O=[N+]([O-])c1cccc(C2Nc3cccc4cccc(c34)N2)c1 | -9% | 4.1µM* | 35µM* | -7%
COc1ccc(-c2ccc(NS(=O)(=O)c3cc(C)c(C)cc3C)cc2)nn1 | nt | nt | 9% | nt
Cc1ccc(-c2noc(CN(C3CCCCC3)S(=O)(=O)c3ccc(C)cc3)n2)cc1 | nt | nt | 1% | nt
O=C(c1cc(F)c(F)cc1Cl)N1CCN(c2ncccn2)CC1 | 4% | -2% | 6% | 5.2µM*
SMILES | SARS PLP yeast | Pf growth 48h | Sm TGR inh | Pf growth 96h
C#CCOCCOCCOCCNc1nc(N2CCN(C(=O)CCCCCCCCCCNC(=O)[C@H](CCCCN)n3cc(CCCC(=O)O)nn3)CC2)nc(N2CCN(C(=O)CCCCCCCCCCNC(=O)[C@@H]([C@H](C)O)n3cc(C)nn3)CC2)n1 | -5% | 5.2µM* | -18% | 5.9µM*
CN(CC(=O)NC1CCCCC1)S(=O)(=O)c1ccc(Cl)cc1 | 3% | 19% | -4% | nt
O=C(Cn1cc(SCc2ccccc2F)c2ccccc21)N1CCCCC1 | nt | nt | 17% | nt
CC(C)(C)C(=O)NC(=S)Nc1cc(C(F)(F)F)ccc1N1CCOCC1 | 22% | nt | -34% | ?
C/C(=N\N=C(/N)SC1CC(=O)N(c2ccc(Br)cc2)C1=O)c1cccs1 (stereo unspecified) | -23% | 37% | 14µM* | 110%
CCOC(=O)c1c(/N=C/c2cc(C)ccc2O)sc2c1CCN(C)C2 | -9% | -19% | -19% | ?
O=C(NC1CCCCC1)C(c1ccc(F)cc1)N(C(=O)c1cccs1)c1ccc2c(c1)OCO2 (stereo unspecified) | -2% | -1% | -3% | 20%
CCOC(=O)c1ccc(CN(Cc2ccc(Cl)cc2Cl)S(=O)(=O)c2cccc(Cl)c2)cc1 | nt | nt | 10% | nt
CCOC(=O)c1c(C)n(C)c2ccc(O)c(CN3CCN(C)CC3)c12 | 0% | 1% | 35µM* | 0%[5.75 µM]
C=CCN(CC=C)C(=S)NC(=O)/C=C/c1ccc(C)cc1 | ? | -19% | -1% | ?
CCCCn1c(NC(=S)Nc2ccccc2)nc2ccccc21 | -41% | 5.2µM* | -18% | ?
COCC(=O)N[C@@H]1c2cc(OC)c(OC)cc2C[C@H]1OCc1ccccc1 | -4% | nt | nt | nt
O=C1c2ccccc2C(=O)N1CCc1c[nH]c2ccc(O)cc12 | 1% | 32% | 5% | 3.3µM*
c1ccc(CCNc2ccnc3cc4ccccc4cc23)cc1 | 0% | 0.52µM* | 4% | 49%
O=C(/C=C/c1cccs1)N1CCC2(CC1)Oc1ccc(F)cc1C(=O)C21CC(c2ccccc2)=NO1 (stereo unspecified) | 1% | 10µM* | 7% | 9.3µM*
Cc1c(O)nc(SCC(=O)Nc2nccs2)n(-c2ccccc2F)c1=O | 0% | 4% | -7% | ?
O=C(CCCn1cc([N+](=O)[O-])cn1)Nc1cccnc1 | -1% | -11% | -18% | 54%
CN(/N=C/c1cc(Cl)cc(Cl)c1O)C(=S)NC(C)(C)C | -3% | ? | -9% | ?
O=C(Cn1c(=O)n(CC2CCCO2)c(=O)c2ccccc21)Nc1ccc(F)cc1F (stereo unspecified) | nt | nt | 6% | nt
COc1ccccc1N1CCN(C(=O)c2nn(-c3ccccc3OC)c(=O)c3ccccc23)CC1 | 0% | 9.3µM* | 1% | ?
O=C(C1=C[C@@H](C2CC2)C[C@@H](OCCCCO)O1)N1CCN(Cc2ccccc2)CC1 | 0% | -26% | -17% | -18%
COc1ccc(-c2c3c(nc4sc(C(=O)Nc5cc(C)on5)c(N)c24)CCC3)cc1 | 0% | 4.1µM* | -6% | 14%
COc1ccc2cc(C(=O)NCc3ccco3)c(=Nc3ccc(C(=O)O)cc3)oc2c1 | -6% | 10µM* | -20% | ?
O=C(N/N=C/c1ccc(N2CCOCC2)o1)c1cccc(C(F)(F)F)c1 | -1% | -30% | 11µM* | -28%
O=C(Nc1nccs1)c1cccc(NC(=O)C2CC2)c1 | 0% | -15% | 5% | 13µM*
SMILES | SARS PLP yeast | Pf growth 48h | Sm TGR inh | Pf growth 96h
Cc1ccccc1Cn1cc(S(=O)(=O)CC(=O)Nc2nccs2)c2ccccc21 | -3% | 12µM* | -33% | -29%
CC1Cc2ccccc2N1C(=O)c1cccnc1 (stereo unspecified) | -2% | -3% | -28% | nt
COc1cc(C2Nc3cccc4cccc(c34)N2)cc(OC)c1O | -5% | -26% | ? | 0%
Cc1cc(C)n(CC(O)Cn2c3ccccc3c3ccccc32)n1 (stereo unspecified) | -27% | 10µM* | 18% | nt
COc1ccc(N2CCN(CCCNC(=O)C(=O)c3c(C)n(C)c4ccccc34)CC2)cc1 | -1% | ? | ? | 15µM*
Cn1c(-n2cccc2)c(-c2c(-c3ccc(F)cc3)[nH]c3c2c(=O)n(C)c(=O)n3C)c(=O)n(C)c1=O | nt | nt | -1% | nt
CC(C)(C)NC(=O)NC(=O)CN1CCN(S(=O)(=O)c2ccc3c(c2)CCCC3)CC1 | -1% | 9.3µM* | -1% | 7.4µM*

High-throughput results deposited in PubChem BioAssay by National Center for Advancing Translational Sciences (NCATS).
